Most compounds without a hit are left out; they make up all but 3.8% or so of the library.
ATXN viability – reduces viability in counter-screen for ATXN expression inhibitors; S2 cells (HEK-293 line with an ATXN2-luciferase reporter) viability, CellTiter-Fluor protease fluorescence, 24 h; 400,000 compounds, 0.49% hits; Potency, µM (doses to about 56.7 µM), hits mostly cytotoxic; also: nearly all actives have a fitted effect of over 40% in size
TGFb inhibitor – blocks TGF-b signaling; 410,000 compounds, 1.2% hits; HepG2 CAGA-GFP TGF-b/SMAD3 reporter, GFP fluorescence, 18 h; TGF-beta stimulated, 500 pg/mL final; Potency, µM (titrated, usually from 46.1 µM), actives largely listed as inhibitors; AID 588855; also: nearly all actives have a fitted effect of over 65% in size
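Per well, imaged GFP fluorescence of HEPG2 CAGA-GFP cells gives the signal; cells get compound, then TGF-beta (500 pg/mL final), 18 h at 37 degrees C; %Activity versus -TGF-beta and +DMSO controls.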
Nrf2 block – inhibitors of Nrf2 signaling | A549 ARE-Fluc reporter, luciferase luminescence, 18-24 h | 360,000 compounds, 2.1% hits | Potency, µM (doses to about 46 µM), usual class: inhibitors; also: nearly all actives have a fitted effect of over 60% in size
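Concentration-response testing used A549 ARE_Fluc cells at 5000 cells/well. Following an 18-24 h compound incubation, viability was read by fluorescence (Ex 405/Em 525) and luciferase output by luminescence.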
HepG2 viability – kills HepG2 cells in TGF-b inhibitor counter-screen; Potency, µM (highest dose often 46.1 µM), usual class: cytotoxic; AID 588856; 410,000 compounds, 0.76% hits; HepG2 CAGA-GFP viability, ATP luminescence, 18 h
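HepG2 CAGA-GFP cells (1000/well, DMEM with 1% FBS) received compound, then TGF-beta at 500 pg/mL final, and were incubated 18 hours at 37 degrees C. Viability was read by CellTiter-Glo luminescence. Media-only wells were set as complete cell-killing and DMSO as no toxicity.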
ATXN2 expr inh – reduces ATXN2 reporter expression in HEK-293 cells | HEK-293 ATXN2-luciferase reporter, luminescence, 24 h | Potency, µM (top dose mostly 57 µM), usual class: inhibitors | 360,000 compounds, 0.72% hits | AID 1745845; also: nearly all actives have a fitted effect of over 55% in size
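qHTS (up to 57 uM final) was run with 24 h compound exposure of reporter cells at 37 °C. Each well was multiplexed: SteadyGlo luminescence measured ATXN2-luciferase expression after a fluorogenic Gly-Phe-AFC viability readout (25 uM final).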
A549 viability – kills or reduces viability of A549 cells in Nrf2 counter-screen; 390,000 compounds, 0.16% hits; A549 ARE-Fluc cells, CellTiter-Fluor viability, 18-24 h; Potency, µM (top dose mostly 46 µM), usual class: inhibitors
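Cytotoxicity counterscreen: CellTiter-Fluor fluorescence was measured in A549 ARE_Fluc cells after 18-24 h of compound exposure in a concentration series. The subsequent BugLite luminescent read reports ARE-luciferase activity.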
Each line names hits and unclear results; the compound was inactive in the other large screens; ! = not confirmed by another sample. Calls follow the shape of the dose curve; as a rule, active = well fitted curve in the direction sought with a large enough effect; inconclusive = small, poorly fitted or top-dose-only effect, or another doubt; inactive = no such curve, though single readings can be large; an effect the other way counts as inactive or inconclusive.

COc1ccccc1CNc1nc(NCc2ccc(C(C)C)cc2)c2sccc2n1	TGFb inhibitor inconclusive, ATXN2 expr inh 32µM (no result: ATXN viability, Nrf2 block, A549 viability)
COc1ccccc1Oc1ccc(N2CC(C(=O)OCC(=O)c3ccccc3)CC2=O)cc1 (stereo not drawn)	none
CCN(c1ncnc2c1cnn2-c1cc(Cl)ccc1C)C1CCCCC1	TGFb inhibitor inconclusive (no result: Nrf2 block)
O=C(/C=C/c1ccncc1)c1ccc2c(c1)OCCO2	ATXN viability inconclusive, TGFb inhibitor inconclusive, Nrf2 block inconclusive
Cc1cccc(N2C(=O)N(Cc3cccc(C#N)c3)c3ccccc3S2(=O)=O)c1	none (no result: Nrf2 block)
COc1ccc(Cl)cc1Cn1c(C)c(C(=O)N(C)Cc2ccc(F)cc2)sc1=O	none (no result: Nrf2 block, A549 viability)
CCN(CC)CCC(c1ccc(N(C)C)cc1)c1c(OC)cc(OC)c2c(C)cc(=O)oc12 (stereo not drawn)	A549 viability inconclusive (no result: ATXN viability, ATXN2 expr inh)
CCCc1ccc(S(=O)(=O)N2CCN(C(C)C(=O)NCc3ccc(OC)cc3)CC2)cc1 (stereo not drawn)	TGFb inhibitor inconclusive, Nrf2 block 16µM, A549 viability inconclusive
Cc1cccc(S(=O)(=O)Nc2cccc3c2C(=O)c2ccccc2-3)c1	Nrf2 block 18µM
CCN(c1cccc2ccccc12)S(=O)(=O)c1cccs1	TGFb inhibitor inconclusive
Cc1ccc(NCC(=O)N/N=C\c2ccc([N+](=O)[O-])o2)cc1	TGFb inhibitor 11µM, Nrf2 block 21µM, HepG2 viability 13µM, A549 viability inconclusive
Cc1noc(C)c1C(=O)N1CCN(c2ccc(OCc3ccccc3)cc2)CC1	ATXN viability inconclusive, Nrf2 block 21µM (no result: ATXN2 expr inh)
O=C(NC(=S)NCc1ccc(Cl)cc1)c1ccco1	Nrf2 block 16µM
CCOC(=O)c1ccc(NS(=O)(=O)c2ccc(Br)s2)cc1	none
CC(C)(C)C(=O)NC(=S)NNC(=O)c1ccc(Cl)cc1Cl	TGFb inhibitor inconclusive, Nrf2 block 8.2µM, A549 viability inconclusive
O=C(CSC1CS(=O)(=O)c2cc([N+](=O)[O-])ccc21)NNC(=O)c1ccc(Cl)cc1 (stereo not drawn)	TGFb inhibitor 12.6µM
NC(=O)c1c(NC(=O)c2ccncc2)sc2c1CCCCCC2	ATXN viability inconclusive, Nrf2 block inconclusive
Cc1ccc(S(=O)(=O)Nc2ccc(O)c3cccnc23)cc1	ATXN viability inconclusive, TGFb inhibitor inconclusive, ATXN2 expr inh 22µM
O=C(Nc1ccc(C(F)(F)F)cc1)c1cc(S(=O)(=O)NC2CCCCCC2)ccc1F	TGFb inhibitor inconclusive, HepG2 viability 11µM, ATXN2 expr inh 32µM, A549 viability inconclusive (no result: ATXN viability, Nrf2 block)
CN(C(=O)c1cccc(NC(=O)Cc2ccc(NC(=O)C3CCN(C(=O)CCc4ccccc4)CC3)cc2)c1)C1CCC1	TGFb inhibitor inconclusive

Screens from PubChem BioAssay.
